Measured values: PubChem BioAssay (NCATS)
Inconclusive results are not listed. Unmarked numbers belong to inactive results. Calls of active or inactive are those of the source. Calls follow the shape of the dose curve; as a rule, active = well fitted inhibition curve with a large enough effect; inconclusive = small, poorly fitted or top-dose-only effect; inactive = flat fitted curve, though single readings scatter.

Experiment: qHTS to identify inhibitors of the type 1 interferon - major histocompatibility complex class I in skeletal muscle: primary screen against the NCATS Pharmaceutical Collection (AID 1347407);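 also: luminescence of HiBiT knocked into endogenous HLA-B as interferon-induced MHC class I level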
Conditions: human skeletal muscle cells, IFN-b-induced MHC-I HiBiT luminescence, 24 h; series mostly up to 45.9 µM; activity change, negative = inhibition: at the top concentration
Method in brief: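 Compounds […] were added to CRISPR-engineered HLA-B-HiBiT C25cl48 human myoblasts with 4.0 ng/ml IFN-beta. After 24 hrs at 37 C, cells were lysed and HiBiT luminescence measured.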
% is scaled to controls: 0 for no effect and ±100 for the full control effect.

Compound	activity change, negative = inhibition	Potency
N[C@H]1C(O)O[C@H](CO)[C@@H](O)[C@@H]1O (some centres undefined)	-5.51%	–
CCOC(=O)c1ccc(O)cc1	-6.15%	–
C=CCn1c(=O)n([C@@H]2O[C@H](CO)[C@@H](O)[C@H]2O)c2nc(N)[nH]c(=O)c21	2.35%	–
CC1(C)CO[C@@H](CC(=O)O)CN1	-3%	–
CC(C)(C)NCC(O)COc1ccc(NC(=O)NC2CCCCC2)cc1 (centres undefined)	8.2%	–
CC(=O)Nc1ccc(/C=N/NC(N)=S)cc1	-16.6%	–
CCCOC(=O)c1ccccc1	-7.93%	–
c1ccc2c(CC3=NCCN3)cccc2c1	-5.16%	–
CC1(C)S[C@@H]2[C@H](NC(=O)Cc3ccccc3)C(=O)N2[C@H]1C(=O)O (tested in a mixture with another compound)	-2.87%	–
NC(=O)N/N=C/c1ccc([N+](=O)[O-])o1	–	inactive
Cc1ccc(C(C)C)cc2c(C)ccc1-2	-2.05%	–
CCCCC(CC)COC(=O)c1ccccc1O (centres undefined)	1.43%	–
COc1cc2[nH]c(=O)[nH]c(=O)c2cc1OC	-9.49%	–
NCCNCCNCCNCCN	0.364% [at 9.18 µM]	–
O=C(O)CC(O)C(=O)O (centres undefined)	9.55%	–
CCn1cc(C(=O)O)c(=O)c2cnc(N3CCNCC3)nc21	-0.61%	–
Oc1ccc(C(O)CNCCCCCCNCC(O)c2ccc(O)c(O)c2)cc1O (centres undefined)	3.74%	–
O=Cc1ccccc1C=O	10.7%	–
CC(=O)NC(Cc1ccccc1)C(=O)O (centres undefined)	-5.39%	–
O=C(O)[C@@H]1CSCN1	-3.84%	–

Compound	activity change, negative = inhibition	Potency
O=C(O)COc1nn(Cc2ccccc2)c2ccccc12	-5.31%	–
CC(COc1ccccc1)NC(C)C(O)c1ccc(O)cc1 (centres undefined)	-18.7%	–
C[C@H](N)[C@H](O)c1cccc(O)c1	-14.4%	–
CN1CCCCC1CCN1c2ccccc2Sc2ccc(S(C)=O)cc21 (centres undefined)	-5.55%	–
O=C(Oc1ccccc1C(=O)O)c1ccccc1O	-1.94%	–
CN1[C@@H]2CC[C@H]1CC(OC(=O)C(O)c1ccccc1)C2 (some centres undefined)	5.2%	–
NC(=O)NC(=O)Cc1ccccc1	-5.58%	–
O=C1c2c(O)cccc2Cc2cccc(O)c21	19.8%	–
CN(C)CCCO[C@@H]1[C@H]2OC(C)(C)O[C@H]2O[C@@H]1C(O)CO (some centres undefined)	-12.9%	–
O=C(O)c1ccccc1-c1ccc(C(F)(F)F)cc1	-12.1%	–
O=C(O)[C@H](O)c1ccccc1	15.7%	–
NC(CSCC(=O)O)C(=O)O (centres undefined)	4.63%	–
CN1[C@@H]2CC(OC(=O)[C@H](CO)c3ccccc3)C[C@H]1[C@@H]1O[C@@H]12 (some centres undefined)	-1.57%	–
Nc1ccc(S(=O)(=O)Nc2ccc(Cl)nn2)cc1	2.97%	–
CCCCCCCCCCCCCCCCCCOCC(O)CO (centres undefined)	-5.35%	–
OC[C@H]1O[C@@H](O[C@@H]2[C@@H](CO)O[C@](O)(CO)[C@H]2O)[C@H](O)[C@@H](O)[C@H]1O	1.38%	–
N[C@@H](CSCCCO)C(=O)O	3.64% [at 19 µM]	–
O=C1O[C@H](CO)[C@@H](O)[C@H](O)[C@H]1O	-14.3%	–
NCCNCCNCCN	21.1%	–
